From PubChem BioAssay (NCI)
About 83,000 compounds went through this panel and 20% of them were active in at least one assay; those are over-represented in the sample as a whole.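 Growth was measured after 48 h exposure to one concentration of compound in 96-well plates. Values under 10 count as active.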 Unmarked numbers belong to inactive results. Activity calls are given as the source filed them.

tested on: HCT-116 colon; assay: NCI-60 one-dose screen, 48 h (100 = growth as untreated, 0 = no growth, -100 = all killed); conditions: 10 µM unless noted

SMILES	growth
Clc1cccc(CNc2c3ccccc3nc3ccccc23)c1	8.69% (active)
CC(C)(C)c1ccc(OC(=O)Nc2ccccc2)cc1	97.4%
O=C(/C=C/c1ccco1)c1ccccc1O	96.8%
CC(C)CC(=O)C(CCc1ccccn1)C(C)C (stereo unspecified)	105%
Cc1nn(-c2ccccc2)c2nc3c(nc12)C1=NCCN1C(c1ccc(Cl)cc1)N3 (stereo unspecified)	68.8%
Cc1cc([N+](=O)[O-])c(C)cc1N	109%
O=C1/C(=C/c2cc(F)cc(F)c2)Cc2cc(F)cc(F)c21	79.8%
N/C(=N\OC(=O)c1ccccc1)C(C(=O)NOC(=O)c1ccccc1)C1CCCCC1 (stereo unspecified)	36.7%
CCN(CC)CCNC(=O)C(F)(F)C(F)(F)C(F)(F)F	96.2%
O=C(Nc1ccncc1)C(=O)c1cn(S(=O)(=O)c2cccc(Cl)c2F)c2ccccc12	31.3%
CC(=O)Oc1c(Cl)c(Cl)c(Cl)c(Cl)c1Cl	99.4%
COc1cnc2c(c1)C(=O)c1c-2n(CCCN2CCNCC2)c(=O)c2cc(Cl)ccc12	-100% (active)
Cc1cc(C#Cc2ccc(C(C)(C)C)cc2)ccc1-n1c(/C=C/c2c(Cl)cccc2Cl)nc2ccccc2c1=O	89.2%
CS(=O)(=O)c1ccc(C(=O)N/N=C/c2ccccc2Cl)cc1	94.3%
O=C(/C=C/c1ccccc1)c1c[nH]c2ccccc2c1=O	0.346% (active)
COC(=O)[C@H](Cc1cn(C)cn1)NC(=O)[C@H](CC(C)C)NC(=O)Nc1cc(C(F)(F)F)cc(C(F)(F)F)c1	-98% [100 µM] (active)
CS(=O)(=O)c1ccc(C(=O)N/N=C/c2ccccc2O)cc1	29.1%
CCCCCCCCCCCCCC	102%
C[Si](C)(C)C(c1ccccc1)c1ccccc1	97.7%

SMILES	growth
C=CCN1C(=O)/C(=c2\sc3n(c2=O)C2C(NN=3)N(CC)C(=O)N2CC)c2ccccc21 (stereo unspecified)	10.7%
CNC1=C([N+](=O)[O-])C(c2ccccc2O)C(C#N)=C(c2cccs2)O1 (stereo unspecified)	98.7%
NS(=O)(=O)c1ccc(CCn2c(SCC(=O)N/N=C/c3cccnc3)nc3ccccc3c2=O)cc1	77.3%
O=[N+]([O-])c1ccc(Sc2nc(Cl)nc(NC3CCCC3)n2)cc1	-94.3% [100 µM] (active)
COC(=O)OC1C(O[C@H]2C[C@H]3[C@@H]4CC=C5C[C@@H](O)CC[C@]5(C)[C@H]4CC[C@]3(C)[C@H]2[C@H](C)C(=O)CCC(C)C)OCC(O)C1OC1OCC(O)C(O)C1OC(=O)c1ccc(OC)cc1 (stereo partly specified)	5.29% (active)
CCCCCCCCCCCC1=NC(C)(C)CN1CC(C)O (stereo unspecified)	22.8%
O=C(C(=O)N1CCCC1)c1cn(CCCn2cc(C(=O)C(=O)N3CCCC3)c3cc(Br)ccc32)c2ccc(Br)cc12	58.6%
Cc1c(C(N)=O)sc2ncn(CC(=O)NN=C3CCCCC3)c(=O)c12	95.1%
Fc1ccc(-c2nc(-c3ccc(-c4nc5ccc(F)cc5[nH]4)cc3)no2)cc1	73%
Cc1cc2nc(CN)[nH]c2cc1C	104%
N=C(N)c1ccc(-c2ccc(-c3cccs3)s2)cc1F	-47.2% (active)
Oc1c(C(Nc2cccc3ccccc23)c2ccccc2)ccc2cccnc12 (stereo unspecified)	15.6%
CSc1ccc(/C=C2\C=C(CC(=O)NCc3ccc(C(=O)c4ccccc4)cc3)c3cc(F)ccc32)cc1	-28% (active)
CCN(CC)c1ccc(/C=N/N=C(N)N)cc1	32.5%
CC(=O)O[C@@H]1CC2C(C)(C)CCCC2(C)C2=C1C(=O)C(C(C)C)=CC2=O (stereo partly specified)	-24.4% (active)
c1ccc(CCn2cccc2)nc1	101%
c1ccc(-c2nnn(-c3ccccc3)n2)cc1	97.3%
Cc1csc(N/N=C/c2ccncc2)n1	97.6%
COc1ccccc1CNCCCN1C(=O)c2ccc3c4c(ccc(c24)C1=O)C(=O)N(CCCCNCCCN)C3=O	-11% (active)

tested on: HCC-2998 colon; assay: as above; conditions: 10 µM unless noted

SMILES	growth
Clc1cccc(CNc2c3ccccc3nc3ccccc23)c1	-53.6% (active)
CC(C)(C)c1ccc(OC(=O)Nc2ccccc2)cc1	107%
O=C(/C=C/c1ccco1)c1ccccc1O	84.4%
CC(C)CC(=O)C(CCc1ccccn1)C(C)C (stereo unspecified)	106%
Cc1nn(-c2ccccc2)c2nc3c(nc12)C1=NCCN1C(c1ccc(Cl)cc1)N3 (stereo unspecified)	-25.2% (active)
Cc1cc([N+](=O)[O-])c(C)cc1N	102%
O=C1/C(=C/c2cc(F)cc(F)c2)Cc2cc(F)cc(F)c21	105%
N/C(=N\OC(=O)c1ccccc1)C(C(=O)NOC(=O)c1ccccc1)C1CCCCC1 (stereo unspecified)	98%
CCN(CC)CCNC(=O)C(F)(F)C(F)(F)C(F)(F)F	105%
O=C(Nc1ccncc1)C(=O)c1cn(S(=O)(=O)c2cccc(Cl)c2F)c2ccccc12	66.4%
CC(=O)Oc1c(Cl)c(Cl)c(Cl)c(Cl)c1Cl	94.9%
COc1cnc2c(c1)C(=O)c1c-2n(CCCN2CCNCC2)c(=O)c2cc(Cl)ccc12	54.4%
Cc1cc(C#Cc2ccc(C(C)(C)C)cc2)ccc1-n1c(/C=C/c2c(Cl)cccc2Cl)nc2ccccc2c1=O	99.3%
CS(=O)(=O)c1ccc(C(=O)N/N=C/c2ccccc2Cl)cc1	95.8%
O=C(/C=C/c1ccccc1)c1c[nH]c2ccccc2c1=O	51.3%
COC(=O)[C@H](Cc1cn(C)cn1)NC(=O)[C@H](CC(C)C)NC(=O)Nc1cc(C(F)(F)F)cc(C(F)(F)F)c1	-90.3% [100 µM] (active)
CS(=O)(=O)c1ccc(C(=O)N/N=C/c2ccccc2O)cc1	47.3%
CCCCCCCCCCCCCC	97.8%
C[Si](C)(C)C(c1ccccc1)c1ccccc1	97.2%

SMILES	growth
C=CCN1C(=O)/C(=c2\sc3n(c2=O)C2C(NN=3)N(CC)C(=O)N2CC)c2ccccc21 (stereo unspecified)	4.46% (active)
CNC1=C([N+](=O)[O-])C(c2ccccc2O)C(C#N)=C(c2cccs2)O1 (stereo unspecified)	114%
NS(=O)(=O)c1ccc(CCn2c(SCC(=O)N/N=C/c3cccnc3)nc3ccccc3c2=O)cc1	111%
O=[N+]([O-])c1ccc(Sc2nc(Cl)nc(NC3CCCC3)n2)cc1	-86.5% [100 µM] (active)
COC(=O)OC1C(O[C@H]2C[C@H]3[C@@H]4CC=C5C[C@@H](O)CC[C@]5(C)[C@H]4CC[C@]3(C)[C@H]2[C@H](C)C(=O)CCC(C)C)OCC(O)C1OC1OCC(O)C(O)C1OC(=O)c1ccc(OC)cc1 (stereo partly specified)	53.7%
CCCCCCCCCCCC1=NC(C)(C)CN1CC(C)O (stereo unspecified)	-60.8% (active)
O=C(C(=O)N1CCCC1)c1cn(CCCn2cc(C(=O)C(=O)N3CCCC3)c3cc(Br)ccc32)c2ccc(Br)cc12	81.6%
Cc1c(C(N)=O)sc2ncn(CC(=O)NN=C3CCCCC3)c(=O)c12	106%
Fc1ccc(-c2nc(-c3ccc(-c4nc5ccc(F)cc5[nH]4)cc3)no2)cc1	82.2%
Cc1cc2nc(CN)[nH]c2cc1C	106%
N=C(N)c1ccc(-c2ccc(-c3cccs3)s2)cc1F	-81.2% (active)
Oc1c(C(Nc2cccc3ccccc23)c2ccccc2)ccc2cccnc12 (stereo unspecified)	27.5%
CSc1ccc(/C=C2\C=C(CC(=O)NCc3ccc(C(=O)c4ccccc4)cc3)c3cc(F)ccc32)cc1	-0.5% (active)
CCN(CC)c1ccc(/C=N/N=C(N)N)cc1	85.5%
CC(=O)O[C@@H]1CC2C(C)(C)CCCC2(C)C2=C1C(=O)C(C(C)C)=CC2=O (stereo partly specified)	-60% (active)
c1ccc(CCn2cccc2)nc1	96.7%
c1ccc(-c2nnn(-c3ccccc3)n2)cc1	107%
Cc1csc(N/N=C/c2ccncc2)n1	99.9%
COc1ccccc1CNCCCN1C(=O)c2ccc3c4c(ccc(c24)C1=O)C(=O)N(CCCCNCCCN)C3=O	-6.41% (active)
